# PubChem BioAssay (NCI)
# The panel holds about 83,000 compounds, 20% with a hit somewhere; the sample as a whole holds those more often.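 Percent growth is the endpoint: 0 to 100 indicates growth inhibition (40 means 60% inhibition), 0 means no net growth, and negative values indicate cell death.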 Values without a mark were called inactive. The source made the active and inactive calls. How the source made its calls: active means growth percent below 10; inactive means the rest.
# How the values were obtained:
# Assay in all cases: NCI-60 one-dose screen, 48 h (100 = growth as untreated, 0 = no growth, -100 = all killed)
# SK-MEL-2 melanoma = details: 10 µM unless noted
# EKVX NSCLC = details: 10 µM unless noted
# SN12C renal = details: 10 µM unless noted
# UO-31 renal = details: 10 µM unless noted
# TK-10 renal = details: 10 µM unless noted
# ACHN renal = details: 10 µM unless noted
# CAKI-1 renal = details: 10 µM
# CCRF-CEM leukemia = details: 10 µM unless noted
# MOLT-4 leukemia = details: 10 µM unless noted
# SR leukemia = details: 10 µM unless noted
# RPMI-8226 leukemia = details: 10 µM unless noted
# OVCAR-8 ovarian = details: 10 µM unless noted
# OVCAR-5 ovarian = details: 10 µM unless noted
# OVCAR-4 ovarian = details: 10 µM unless noted
# SK-OV-3 ovarian = details: 10 µM unless noted
# IGROV1 ovarian = details: 10 µM unless noted
# OVCAR-3 ovarian = details: 10 µM unless noted
# HS 578T breast = details: 10 µM unless noted
# NCI/ADR-RES ovarian = details: 10 µM unless noted
SMILES,growth (SK-MEL-2 melanoma),growth (EKVX NSCLC),growth (SN12C renal),growth (UO-31 renal),growth (TK-10 renal),growth (ACHN renal),growth (CAKI-1 renal),growth (CCRF-CEM leukemia),growth (MOLT-4 leukemia),growth (SR leukemia),growth (RPMI-8226 leukemia),growth (OVCAR-8 ovarian),growth (OVCAR-5 ovarian),growth (OVCAR-4 ovarian),growth (SK-OV-3 ovarian),growth (IGROV1 ovarian),growth (OVCAR-3 ovarian),growth (HS 578T breast),growth (NCI/ADR-RES ovarian)
CCNC(=O)Oc1ccc(/C(=C(/C)c2ccc(Cl)cc2)c2ccc(OCCN(C)C)cc2)cc1,98%,72.1%,77.8%,61.7%,92%,91.4%,73.4%,66.7%,50.4%,42.4%,19.3%,87.9%,84.9%,71.6%,94.2%,64.4%,77.8%,80.8%,74.9%
COc1ccc(/C=C/C(=O)c2nnn(-c3ccc(Br)cc3)c2C)cc1OC,88.6%,62.3%,80.2%,66.7%,95.4%,86%,83.4%,66.4%,78.4%,52.6%,10.5%,82.7%,94.1%,71.6%,90.3%,69.2%,52.9%,92.5%,59.3%
N/C(=N\OC(=O)CSc1nc2ccccc2s1)c1ccc2ccccc2c1,102%,91.8%,95.2%,78.6%,118%,91%,85.8%,101%,99.2%,117%,110%,98.8%,98.9%,109%,101%,97.3%,116%,105%,104%
CCOC(=O)c1c(NCC(=O)Nc2cccc([N+](=O)[O-])c2)sc2c1CCCC2,-43.2% (active),-22.7% (active),-28.9% (active),-17.7% (active),-33.2% (active),-60.9% (active),-20.2% (active),8.8% (active),5.22% (active),11.7%,-10.7% (active),-18.2% (active),-45.6% (active),-45.2% (active),-67.3% (active),-19.6% (active),-39.7% (active),-14.8% (active),-36.7% (active)
CSc1ccc(/C(=N/N=C(N)N)c2ccccc2)cc1,58.7%,48.1%,27.9%,35.1%,63.9%,28.6%,42%,10.6%,22.3%,19.7%,17.9%,29.5%,48.3%,67.2%,66.2%,21.8%,2.28% (active),31.8%,40.3%
N#C/C(=C\c1ccc(Cl)cc1Cl)C(N)=O,106%,105%,98.3%,94.4%,102%,101%,90.8%,89.7%,109%,80.5%,111%,106%,99.7%,107%,107%,102%,109%,99%,107%
N/C(=N\OC(=O)CSc1nc2ccccc2s1)c1ccc(Cl)cc1,101%,86.6%,102%,76.6%,127%,91.4%,83.4%,102%,96.7%,84.8%,99.4%,98%,100%,107%,101%,89%,111%,97%,101%
CC1(C)CC[C@]2(C(=O)O)CC[C@]3(C)C(=CCC4[C@@]5(C)C[C@@H](O)[C@@H]6OC(c7ccccc7O)OC[C@@]6(C)C5CC[C@]43C)C2C1 (some centres not stated),85.7%,39.9%,60.1%,54.8%,52.2%,25.3%,73.5%,46.8%,39.2%,53.3%,55.4%,53.1%,103%,63.6%,80%,57.2%,47.4%,80.6%,34.6%
